Compound activity: PubChem, several laboratories
TLR4 MyD88 comp – blocks binding of human TLR4 to MyD88 | actives 0.18% (n = 200,000) | O00206+Q99836 | inhibition, % at 8.4 µM | AID 861 | HeLa CL3-4 TLR4/MyD88 BLA complementation, FRET ratio; in the data active = inhibition above about 25%;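 also: 0% = vehicle and 100% = reference inhibitor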
ABCB6 inh MLPCN – inhibitors of human ABC transporter ABCB6 | K562-ABCB6 porphyrin accumulation, flow cytometry, 1 h; active compounds read low | AID 602162 | Q9NP58 | fluorescence ratio to DMSO, % at 10 µM | actives 0.19% (n = 360,000);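 active = fluorescence ratio to DMSO below 75%, the collection mean minus 3 SD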;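 also: signal is porphyrin accumulated inside mitochondria; 100% equals median channel fluorescence of DMSO control wells; lower ratio means ABCB6 inhibition with less porphyrin fluorescence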
Myeloid diff 2 – promotes myeloid progenitor differentiation. ER-HoxA9 myeloid progenitors, lysozyme-GFP differentiation, flow cytometry. AID 624256. calls only at 10 µM. actives 1% (n = 360,000);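 active = normalized GFP-positive differentiation at or above the plate's own cutoff, the solvent-only control mean plus 3 SD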;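 also: cells exposed to compound for four days before flow analysis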
TLR9-MyD88 block – blocks human TLR9 binding to MyD88; Q9NR96+Q99836; CHO BLA complementation TLR9-MyD88, CCF4 FRET ratio; inhibition, % at 4.98 µM; actives 0.21% (n = 340,000);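 active = inhibition above the mean over all tested compounds plus 3 SD, cut at about 21% in these data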;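 also: 0% = DMSO only wells and 100% = clavulanate BLA inhibitor control wells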
NOD2 RIPK2 PPI – blocks binding of human NOD2 to RIPK2 | actives 0.38% (n = 360,000) | CHO BLA complementation NOD2-RIPK2, CCF4 ratio | inhibition, % at 4.98 µM; in the data active = inhibition above about 21%;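 also: 0% = vehicle only and 100% = reference blocker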
Target sequence (O43353 whole entry, looked up): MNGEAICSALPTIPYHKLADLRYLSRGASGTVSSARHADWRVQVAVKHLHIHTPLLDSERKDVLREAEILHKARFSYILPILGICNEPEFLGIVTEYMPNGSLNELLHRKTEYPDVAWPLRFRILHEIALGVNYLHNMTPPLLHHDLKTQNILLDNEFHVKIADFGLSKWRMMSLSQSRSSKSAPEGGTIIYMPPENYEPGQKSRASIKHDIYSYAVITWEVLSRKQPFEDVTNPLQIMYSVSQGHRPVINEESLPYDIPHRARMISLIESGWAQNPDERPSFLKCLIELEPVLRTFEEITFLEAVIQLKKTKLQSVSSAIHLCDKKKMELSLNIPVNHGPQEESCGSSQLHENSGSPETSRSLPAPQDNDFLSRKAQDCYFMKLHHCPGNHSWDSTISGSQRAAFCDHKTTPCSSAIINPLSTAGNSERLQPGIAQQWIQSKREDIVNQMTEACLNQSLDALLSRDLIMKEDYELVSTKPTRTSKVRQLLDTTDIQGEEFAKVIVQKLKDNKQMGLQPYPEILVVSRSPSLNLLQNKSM
Numbers without * were called inactive. This is a sample that favours compounds with a hit; in the whole collection about 1.7% have one here.

`CC(=O)C1=C(C)NC(SCSc2ccccc2)=C(C#N)C1c1cccnc1` (centres undefined) gave TLR4 MyD88 comp -6.
For CC(C)(C)C(=O)NC(=S)NNC(=O)c1ccc(-c2ccccc2)cc1 the results were TLR4 MyD88 comp -4, ABCB6 inh MLPCN 98, Myeloid diff 2 active, TLR9-MyD88 block 10 and NOD2 RIPK2 PPI -1.
For CCN1C(=O)/C(=C/C=C2\N(CC)c3cc(S(=O)(=O)N(C)C)ccc3N2c2ccccc2)SC1=S the results were ABCB6 inh MLPCN 163, Myeloid diff 2 active, TLR9-MyD88 block 6 and NOD2 RIPK2 PPI -1.
For O=C1CCCC2=C1C(c1ccc(O)c(Br)c1)C1=C(CCCC1=O)N2c1ccccc1 the results were TLR4 MyD88 comp 2, ABCB6 inh MLPCN 93, Myeloid diff 2 active, TLR9-MyD88 block 5 and NOD2 RIPK2 PPI -12.
Screening CC[C@@H](NC(=O)[C@@H](Cc1ccccc1)NC(=O)CC[C@H]1O[C@@H](n2ccc(=O)[nH]c2=O)[C@H](O)[C@@H]1O)c1ccccc1 returned ABCB6 inh MLPCN 93, Myeloid diff 2 inactive and NOD2 RIPK2 PPI 10.
For Nc1ccc(C(=O)NCC(=O)O)cc1 the results were ABCB6 inh MLPCN 101, Myeloid diff 2 active, TLR9-MyD88 block -3 and NOD2 RIPK2 PPI -12.
`Cc1ccc(CO/N=C\Cc2snc(Sc3ncc(C(F)(F)F)cc3Cl)c2C#N)cc1` gave TLR4 MyD88 comp -3, ABCB6 inh MLPCN 129, Myeloid diff 2 active, TLR9-MyD88 block 2 and NOD2 RIPK2 PPI -14.
`COc1c(Cl)cc(C(=O)Nc2cccnc2)cc1Cl` gave ABCB6 inh MLPCN 99, Myeloid diff 2 inactive, TLR9-MyD88 block -17 and NOD2 RIPK2 PPI 5.
COc1ccccc1OCC(=O)Nc1c2c(nn1-c1ccccc1)CS(=O)(=O)C2 was read as ABCB6 inh MLPCN 98, Myeloid diff 2 inactive, TLR9-MyD88 block -4 and NOD2 RIPK2 PPI -9.
For CC(=O)NC(=S)Nc1ccc(S(=O)(=O)N2CCOCC2)cc1 the results were TLR4 MyD88 comp 1, ABCB6 inh MLPCN 100, Myeloid diff 2 inactive, TLR9-MyD88 block -8 and NOD2 RIPK2 PPI 9.
For O=S(=O)(NC1CC1)c1ccc(S(=O)(=O)N(Cc2ccccn2)C2CC2)cc1 the results were ABCB6 inh MLPCN 99, Myeloid diff 2 inactive, TLR9-MyD88 block -2 and NOD2 RIPK2 PPI -1.
Screening CC(=O)NCCN=Cc1sc2ccccc2c1O returned TLR4 MyD88 comp -24, ABCB6 inh MLPCN 89, Myeloid diff 2 inactive, TLR9-MyD88 block 4 and NOD2 RIPK2 PPI 2.
`Cc1cccc(N2C(=O)N3[C@@H]4c5ccccc5OC[C@@H]4[C@@H](c4ccccc4)[C@@]3(C)C2=O)c1` gave ABCB6 inh MLPCN 98, Myeloid diff 2 inactive, TLR9-MyD88 block 4 and NOD2 RIPK2 PPI -2.
CCNc1ccc(Br)cc(C(=O)/C=C/c2ccc(Cl)cc2)c1=O was read as TLR4 MyD88 comp -12, ABCB6 inh MLPCN 122, Myeloid diff 2 inactive, TLR9-MyD88 block 3 and NOD2 RIPK2 PPI 2.
`CCOC(=O)C1=C(C)N=c2s/c(=C\c3ccc(OC(C)=O)cc3)c(=O)n2C1/C=C/c1ccccc1` (centres undefined) gave TLR4 MyD88 comp 8, ABCB6 inh MLPCN 179, Myeloid diff 2 active, TLR9-MyD88 block -4 and NOD2 RIPK2 PPI 2.
Screening O=C(CSc1ncnc2nc[nH]c12)N1CCN(c2ccccc2)CC1 returned TLR4 MyD88 comp -8, ABCB6 inh MLPCN 102, Myeloid diff 2 active, TLR9-MyD88 block -5 and NOD2 RIPK2 PPI -1.
CCOC(=O)c1c(NC(=O)c2c(-c3ccccc3)noc2C)sc(C)c1-c1ccccc1 was read as TLR4 MyD88 comp 0, ABCB6 inh MLPCN 100, Myeloid diff 2 active, TLR9-MyD88 block -8 and NOD2 RIPK2 PPI -8.
`CC(=O)NCC(=O)OCC(=O)c1ccccc1` gave TLR4 MyD88 comp -3, ABCB6 inh MLPCN 100, Myeloid diff 2 active, TLR9-MyD88 block -7 and NOD2 RIPK2 PPI 2.
`Cn1cccc1Cc1nnc(SCC(=O)Nc2ccccc2F)n1CCc1ccccc1` gave TLR4 MyD88 comp -6, ABCB6 inh MLPCN 100, Myeloid diff 2 active, TLR9-MyD88 block 7 and NOD2 RIPK2 PPI 6.
`COc1cc(N2C(=O)c3ccccc3C2=O)c(Cl)cc1C(=O)OCC(=O)N(C)C` gave TLR4 MyD88 comp -3, ABCB6 inh MLPCN 99, Myeloid diff 2 inactive, TLR9-MyD88 block 13 and NOD2 RIPK2 PPI -2.
`COc1cccc(CN2CCNC(=O)C2CC(=O)NCc2cn3cccc(C)c3n2)c1OC` (centres undefined) gave TLR4 MyD88 comp -7, ABCB6 inh MLPCN 103, TLR9-MyD88 block 12 and NOD2 RIPK2 PPI 0.
For C=CCC(C=C)[N+]1(CC(=O)OC)CCCCC1 (centres undefined) the results were TLR4 MyD88 comp -8, ABCB6 inh MLPCN 101, Myeloid diff 2 inactive and NOD2 RIPK2 PPI -2.
`COc1cc(OC)c2c(-c3cccc(-c4cccc(C)c4)c3)cc(=O)oc2c1` gave ABCB6 inh MLPCN 96, Myeloid diff 2 active, TLR9-MyD88 block -5 and NOD2 RIPK2 PPI -7.
For Cc1cc(C)c(C#N)c(Sc2nc(C)c([N+](=O)[O-])c(C)c2C#N)n1 the results were ABCB6 inh MLPCN 95, Myeloid diff 2 active and NOD2 RIPK2 PPI 0.
`CN(Cc1cc2ccccc2[nH]c1=O)S(=O)(=O)c1ccccc1` gave TLR4 MyD88 comp 15, ABCB6 inh MLPCN 95, Myeloid diff 2 inactive, TLR9-MyD88 block 9 and NOD2 RIPK2 PPI -10.
CN(N)c1nc(C(F)(F)F)nc2ccccc12 was read as TLR4 MyD88 comp 0, ABCB6 inh MLPCN 88, Myeloid diff 2 active, TLR9-MyD88 block 8 and NOD2 RIPK2 PPI 0.
Screening O=[N+]([O-])c1ccc(NS(=O)(=O)N2CCOCC2)cc1 returned ABCB6 inh MLPCN 96, Myeloid diff 2 inactive, TLR9-MyD88 block -3 and NOD2 RIPK2 PPI -5.
Screening CN(C)C1=NC[C@H](Cc2ccccc2)N1CC1CCCCC1 returned ABCB6 inh MLPCN 92, Myeloid diff 2 inactive, TLR9-MyD88 block -3 and NOD2 RIPK2 PPI -3.
For O=C1C(O)CC2c3ccccc3CC3(CCCC3)N12 (centres undefined) the results were TLR4 MyD88 comp 1, ABCB6 inh MLPCN 107, Myeloid diff 2 active, TLR9-MyD88 block 4 and NOD2 RIPK2 PPI -3.
Screening COc1ccc(C(C[N+](=O)[O-])C2(c3ccc(OC)c(OC)c3)C(=O)c3ccccc3C2=O)cc1 (centres undefined) returned TLR4 MyD88 comp 15, ABCB6 inh MLPCN 94, Myeloid diff 2 inconclusive, TLR9-MyD88 block 19 and NOD2 RIPK2 PPI 82*.
Screening COc1ccc(CCC(=O)NC2CCC(C)CC2)cc1 (centres undefined) returned ABCB6 inh MLPCN 101, Myeloid diff 2 active, TLR9-MyD88 block 1 and NOD2 RIPK2 PPI -13.
Screening Cc1sc2nc(CN3CCCCC3)nc(Cl)c2c1C returned TLR4 MyD88 comp 16, ABCB6 inh MLPCN 103, Myeloid diff 2 active, TLR9-MyD88 block 9 and NOD2 RIPK2 PPI 19.
